# Results as given in PubChem BioAssay (EPA / NIEHS).
# Results filed as inconclusive are left out. More than one record can exist for a structure, and the calls need not agree. Calls of active or inactive are those of the source. How the source made its calls: active means hit-call score of the fitted dose curve at least 0.9, where 1 is the maximum; inconclusive means response in the unintended direction; inactive means score below 0.9.
# Experiments:
# [1] = target: human Peroxisome Proliferator-activated Receptor alpha (PPARa), PPARA (gene 5465) (UniProt Q07869); assay: NVS_NR_hPPARa: NovaScreen (NVS) Nuclear Receptor Binding Assay for human Peroxisome Proliferator-activated Receptor alpha (PPARa) (AID 2283359);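 further: activity means loss of TR-FRET signal versus DMSO baseline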
# Sequence of human Peroxisome Proliferator-activated Receptor alpha (PPARa), PPARA (gene 5465) (Q07869 whole entry, looked up): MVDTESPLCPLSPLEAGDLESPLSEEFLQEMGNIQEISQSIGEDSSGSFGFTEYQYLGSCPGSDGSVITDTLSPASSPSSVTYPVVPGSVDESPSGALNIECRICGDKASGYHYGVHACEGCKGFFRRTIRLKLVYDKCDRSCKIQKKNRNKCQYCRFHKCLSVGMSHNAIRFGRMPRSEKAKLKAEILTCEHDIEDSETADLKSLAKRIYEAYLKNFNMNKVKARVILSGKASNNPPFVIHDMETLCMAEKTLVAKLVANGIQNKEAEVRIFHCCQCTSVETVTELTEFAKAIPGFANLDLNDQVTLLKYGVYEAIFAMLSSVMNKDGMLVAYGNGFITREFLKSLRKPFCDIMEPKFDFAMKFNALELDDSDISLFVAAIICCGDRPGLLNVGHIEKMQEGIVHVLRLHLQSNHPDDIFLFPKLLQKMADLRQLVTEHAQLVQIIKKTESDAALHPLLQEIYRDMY
# In short: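 Cell-free TR-FRET binding assay with extracted PPARα protein, read 1 h after dosing. Primary screen in duplicate at 25 uM, with actives retested in concentration series. Loss of signal versus DMSO.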
# [2] = target: Nuclear receptor subfamily 1 group I member 2 (Homo sapiens) (UniProt O75469); assay: NVS_NR_hPXR: NovaScreen (NVS) Nuclear Receptor Binding Assay for human Pregnane X Receptor (PXR) (AID 2283365);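 further: a drop in FRET signal versus DMSO baseline means the compound binds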
# Sequence of Nuclear receptor subfamily 1 group I member 2 (Homo sapiens) (O75469 whole entry, looked up): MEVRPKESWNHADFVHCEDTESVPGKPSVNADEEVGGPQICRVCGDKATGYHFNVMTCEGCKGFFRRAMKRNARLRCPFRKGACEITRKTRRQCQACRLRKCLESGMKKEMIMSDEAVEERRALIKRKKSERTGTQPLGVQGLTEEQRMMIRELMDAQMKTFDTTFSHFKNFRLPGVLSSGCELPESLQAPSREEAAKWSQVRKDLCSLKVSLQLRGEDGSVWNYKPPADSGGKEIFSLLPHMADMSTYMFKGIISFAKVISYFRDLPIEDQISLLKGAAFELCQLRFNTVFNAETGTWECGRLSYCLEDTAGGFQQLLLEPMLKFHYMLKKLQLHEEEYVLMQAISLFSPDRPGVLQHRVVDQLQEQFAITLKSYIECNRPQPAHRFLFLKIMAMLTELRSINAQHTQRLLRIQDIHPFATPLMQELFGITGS
# In short: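 TR-FRET signal read at 2 h in a cell-free human PXR binding format. DMSO served as negative control and baseline; activity scored as signal loss. Single-concentration duplicate screen (25 uM), then concentration-response follow-up.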
# [3] = target: Retinoic acid receptor alpha (Homo sapiens) (UniProt P10276); assay: NVS_NR_hRARa_Agonist: NovaScreen (NVS) Nuclear Receptor Binding Assay for human Retinoic Acid Alpha Receptor Agonism (RAR) (AID 2283361)
# Sequence of Retinoic acid receptor alpha (Homo sapiens) (P10276 whole entry, looked up): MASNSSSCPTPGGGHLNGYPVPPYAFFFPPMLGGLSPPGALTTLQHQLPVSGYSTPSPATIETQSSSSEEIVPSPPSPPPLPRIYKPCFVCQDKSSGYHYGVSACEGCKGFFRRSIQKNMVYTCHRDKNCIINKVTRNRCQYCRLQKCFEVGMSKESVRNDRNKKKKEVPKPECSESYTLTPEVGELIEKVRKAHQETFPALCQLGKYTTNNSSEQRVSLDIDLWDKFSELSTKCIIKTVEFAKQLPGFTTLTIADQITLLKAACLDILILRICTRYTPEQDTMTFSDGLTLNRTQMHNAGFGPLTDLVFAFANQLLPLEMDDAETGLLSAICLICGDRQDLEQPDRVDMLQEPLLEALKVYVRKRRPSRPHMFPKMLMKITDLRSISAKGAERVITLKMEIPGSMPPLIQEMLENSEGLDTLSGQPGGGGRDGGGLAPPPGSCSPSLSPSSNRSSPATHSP
# In short: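 Cell-free TR-FRET binding readout with extracted receptor protein, read 2 hours after dosing; gain-of-signal fitted relative to DMSO. Screened in duplicate at 25 uM, actives then run in concentration-response.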
# [4] = target: guinea pig Sigma Receptor, Non-selective Binding, SIGMAR1 (gene 100135589) (UniProt Q60492); assay: NVS_OR_gSIGMA_NonSelective: NovaScreen (NVS) Nuclear Receptor Binding Assay for guinea pig Sigma Receptor, Non-selective Binding (AID 2283367)
# In short: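 Radioligand displacement on guinea pig brain membranes, read by filter-based scintillation counting 1 h after dosing. Loss of signal versus DMSO; initial duplicate single-point screen at 25 uM, actives followed in concentration series.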
# [5] = target: Estrogen receptor beta (Homo sapiens) (UniProt Q92731); assay: OT_ER_ERbERb_0480: Odyssey Thera (OT) 8-hour HEK293T Protein-Complementation Assay for Estrogen Receptor-beta/-beta Homodimer (AID 2283357);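 further: active means signal gain over DMSO baseline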
# Sequence of Estrogen receptor beta (Homo sapiens) (Q92731 whole entry, looked up, the tested form may be a part): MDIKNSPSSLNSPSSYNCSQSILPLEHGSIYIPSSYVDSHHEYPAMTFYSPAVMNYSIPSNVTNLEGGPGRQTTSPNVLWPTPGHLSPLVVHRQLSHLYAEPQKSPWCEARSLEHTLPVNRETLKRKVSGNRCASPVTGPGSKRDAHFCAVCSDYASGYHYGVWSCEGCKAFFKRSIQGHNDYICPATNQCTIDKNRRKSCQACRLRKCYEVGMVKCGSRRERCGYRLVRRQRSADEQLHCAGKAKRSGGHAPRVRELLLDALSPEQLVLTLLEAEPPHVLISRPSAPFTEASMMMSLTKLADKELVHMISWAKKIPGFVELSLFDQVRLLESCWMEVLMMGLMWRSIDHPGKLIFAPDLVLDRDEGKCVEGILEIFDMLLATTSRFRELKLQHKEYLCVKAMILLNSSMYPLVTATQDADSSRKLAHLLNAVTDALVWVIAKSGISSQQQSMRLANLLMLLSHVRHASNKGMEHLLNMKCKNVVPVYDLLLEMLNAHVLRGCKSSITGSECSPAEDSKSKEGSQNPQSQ
# In short: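 Fluorescence intensity, nuclear for agonists and nuclear plus cytoplasmic for antagonists, was quantified by laser scanning cytometry versus vehicle after 8 h treatment. The cells were HEK293T stably carrying ER beta LBD fragment-complementation partners.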
# [6] = target: PGR (gene 5241) (UniProt P06401); assay: NVS_NR_hPR: NovaScreen (NVS) Nuclear Receptor Binding Assay for human Progestron Receptor (PR) (AID 2283360);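 further: active means loss of bound radioligand signal versus DMSO baseline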
# Sequence of PGR (gene 5241) (P06401 whole entry, looked up): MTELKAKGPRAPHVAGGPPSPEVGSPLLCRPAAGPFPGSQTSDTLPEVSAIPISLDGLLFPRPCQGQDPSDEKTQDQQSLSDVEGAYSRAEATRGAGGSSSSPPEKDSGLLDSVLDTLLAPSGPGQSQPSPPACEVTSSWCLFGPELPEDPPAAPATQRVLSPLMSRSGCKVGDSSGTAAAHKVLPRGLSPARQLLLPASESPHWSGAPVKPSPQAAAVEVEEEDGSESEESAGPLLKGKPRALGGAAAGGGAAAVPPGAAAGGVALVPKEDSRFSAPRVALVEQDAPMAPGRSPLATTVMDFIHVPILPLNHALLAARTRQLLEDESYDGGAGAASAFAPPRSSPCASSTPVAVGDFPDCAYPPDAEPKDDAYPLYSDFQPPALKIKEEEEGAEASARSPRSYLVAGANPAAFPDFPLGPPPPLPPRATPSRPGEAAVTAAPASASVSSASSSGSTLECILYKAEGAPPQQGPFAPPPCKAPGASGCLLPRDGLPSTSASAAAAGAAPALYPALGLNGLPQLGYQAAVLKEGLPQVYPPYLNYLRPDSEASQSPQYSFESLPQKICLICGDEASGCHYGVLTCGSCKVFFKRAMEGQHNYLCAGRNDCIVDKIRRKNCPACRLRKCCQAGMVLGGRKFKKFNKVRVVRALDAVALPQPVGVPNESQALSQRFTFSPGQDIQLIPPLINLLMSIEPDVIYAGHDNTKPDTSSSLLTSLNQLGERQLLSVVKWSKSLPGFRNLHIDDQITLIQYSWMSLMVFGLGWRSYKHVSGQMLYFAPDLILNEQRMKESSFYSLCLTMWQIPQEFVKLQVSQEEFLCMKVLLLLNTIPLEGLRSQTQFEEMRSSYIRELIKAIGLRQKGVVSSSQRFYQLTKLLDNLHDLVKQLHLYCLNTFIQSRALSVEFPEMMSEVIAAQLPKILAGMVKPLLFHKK
# In short: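 T47D-derived receptor preparation, cell-free, with tritiated or iodinated radioligand displacement measured by scintillation 18 h post-dosing. Single 25 uM duplicate screen, then concentration series; signal loss relative to DMSO.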
# [7] = target: human Thyroid Receptor Alpha (TRa), THRA (gene 7067) (UniProt P10827); assay: NVS_NR_hTRa_Antagonist: NovaScreen (NVS) Nuclear Receptor Binding Assay for human Thyroid Receptor Alpha Antagonism (TRa) (AID 2283362);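 further: activity is loss of signal relative to DMSO baseline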
# Sequence of human Thyroid Receptor Alpha (TRa), THRA (gene 7067) (P10827 whole entry, looked up): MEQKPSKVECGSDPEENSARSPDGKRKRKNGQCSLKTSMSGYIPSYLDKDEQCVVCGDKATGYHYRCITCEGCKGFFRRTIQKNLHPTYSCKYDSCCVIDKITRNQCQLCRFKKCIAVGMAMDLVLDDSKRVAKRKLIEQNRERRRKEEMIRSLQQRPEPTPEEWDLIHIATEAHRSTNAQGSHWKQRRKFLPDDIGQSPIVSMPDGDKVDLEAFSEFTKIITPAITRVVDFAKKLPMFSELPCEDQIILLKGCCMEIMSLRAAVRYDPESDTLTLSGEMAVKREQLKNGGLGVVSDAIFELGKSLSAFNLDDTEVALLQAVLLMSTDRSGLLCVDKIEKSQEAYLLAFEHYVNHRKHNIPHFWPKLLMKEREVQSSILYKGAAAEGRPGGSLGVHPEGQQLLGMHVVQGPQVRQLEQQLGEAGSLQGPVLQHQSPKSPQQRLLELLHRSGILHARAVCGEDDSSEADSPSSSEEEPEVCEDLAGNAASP
# In short: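 AlphaLISA chemiluminescent immunoassay readout, taken 1 h post-dosing in a cell-free system with extracted protein. Activity was scored as signal loss against DMSO negative control, from duplicate single-concentration (25 uM) testing followed by concentration-response follow-up.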
# [8] = target: rat Androgen Receptor (AR), Ar (gene 24208) (UniProt P15207); assay: NVS_NR_rAR: NovaScreen (NVS) Nuclear Receptor Binding Assay for rat Androgen Receptor (AR) (AID 2283366)
# Sequence of rat Androgen Receptor (AR), Ar (gene 24208) (P15207 whole entry, looked up): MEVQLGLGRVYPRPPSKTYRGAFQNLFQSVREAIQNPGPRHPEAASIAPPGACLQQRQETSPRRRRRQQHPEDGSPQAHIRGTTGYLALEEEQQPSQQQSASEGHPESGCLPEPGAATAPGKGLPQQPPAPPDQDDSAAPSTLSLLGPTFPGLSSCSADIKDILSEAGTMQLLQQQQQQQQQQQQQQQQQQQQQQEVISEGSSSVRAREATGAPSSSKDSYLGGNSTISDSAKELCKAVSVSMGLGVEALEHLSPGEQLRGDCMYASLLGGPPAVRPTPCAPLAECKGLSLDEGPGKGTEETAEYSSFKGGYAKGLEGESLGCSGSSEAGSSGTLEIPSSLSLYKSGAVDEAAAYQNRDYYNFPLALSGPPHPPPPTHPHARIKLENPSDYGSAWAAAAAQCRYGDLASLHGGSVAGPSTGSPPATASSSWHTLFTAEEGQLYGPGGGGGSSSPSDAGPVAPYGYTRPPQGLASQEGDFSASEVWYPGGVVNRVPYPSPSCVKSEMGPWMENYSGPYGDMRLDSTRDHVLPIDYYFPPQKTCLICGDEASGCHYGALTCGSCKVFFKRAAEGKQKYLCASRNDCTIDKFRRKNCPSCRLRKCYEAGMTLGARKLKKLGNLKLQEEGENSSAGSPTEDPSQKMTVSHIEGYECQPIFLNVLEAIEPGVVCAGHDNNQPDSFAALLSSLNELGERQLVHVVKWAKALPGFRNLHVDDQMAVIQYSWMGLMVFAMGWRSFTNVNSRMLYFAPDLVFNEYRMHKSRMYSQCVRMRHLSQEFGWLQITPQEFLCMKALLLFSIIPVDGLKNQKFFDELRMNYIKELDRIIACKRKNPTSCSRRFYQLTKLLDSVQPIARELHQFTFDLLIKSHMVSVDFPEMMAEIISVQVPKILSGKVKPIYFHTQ
# In short: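 Cell-free radioligand binding on extracts of prostate from testosterone-pretreated rats, read by filter-based scintillation counting 18 h after dosing. Loss of bound signal fitted positively versus DMSO; primary screen in duplicate at 25 uM, actives followed up in concentration series.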
# [9] = target: Retinoic acid receptor alpha (Homo sapiens) (UniProt P10276); assay: NVS_NR_hRAR_Antagonist: NovaScreen (NVS) Nuclear Receptor Binding Assay for human Retinoic Acid Alpha Receptor Antagonism (RAR) (AID 2283358)
# In short: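 Cell-free TR-FRET binding assay with extracted human RARalpha in antagonist mode, read 2 h after dosing. Loss of signal was fitted relative to DMSO; the primary screen used 25 uM in duplicate, with concentration series on follow-up.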
# [10] = target: Glucocorticoid receptor (Homo sapiens) (UniProt P04150); assay: NVS_NR_hGR: NovaScreen (NVS) Nuclear Receptor Binding Assay for human Glucocorticoid Receptor (GR) (AID 2283363);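 on AC50: activity is loss of specific radioligand binding signal relative to DMSO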
# Sequence of Glucocorticoid receptor (Homo sapiens) (P04150 whole entry, looked up): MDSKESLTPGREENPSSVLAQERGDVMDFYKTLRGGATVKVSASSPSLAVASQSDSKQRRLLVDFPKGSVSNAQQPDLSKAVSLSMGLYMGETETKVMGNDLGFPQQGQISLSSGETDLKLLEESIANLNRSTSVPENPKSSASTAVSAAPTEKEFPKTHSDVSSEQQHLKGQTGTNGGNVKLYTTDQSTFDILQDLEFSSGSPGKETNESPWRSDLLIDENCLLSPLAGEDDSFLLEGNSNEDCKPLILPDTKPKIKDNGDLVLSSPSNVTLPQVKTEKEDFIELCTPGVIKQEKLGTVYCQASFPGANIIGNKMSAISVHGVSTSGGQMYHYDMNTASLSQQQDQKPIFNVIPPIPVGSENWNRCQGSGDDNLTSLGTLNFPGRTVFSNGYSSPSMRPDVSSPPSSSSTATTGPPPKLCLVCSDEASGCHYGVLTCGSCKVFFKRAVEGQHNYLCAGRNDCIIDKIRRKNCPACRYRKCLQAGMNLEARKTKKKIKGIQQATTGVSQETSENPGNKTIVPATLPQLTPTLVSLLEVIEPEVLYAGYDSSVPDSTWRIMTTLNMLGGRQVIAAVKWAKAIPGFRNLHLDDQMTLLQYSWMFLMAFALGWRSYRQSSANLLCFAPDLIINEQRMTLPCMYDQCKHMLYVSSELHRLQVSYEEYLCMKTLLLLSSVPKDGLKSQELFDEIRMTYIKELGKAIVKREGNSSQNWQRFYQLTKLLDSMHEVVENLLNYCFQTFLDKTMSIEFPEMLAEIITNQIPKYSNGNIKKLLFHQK
# In short: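 Cell-free radioligand displacement assay on extracted human GR, read 16 h after dosing by filter-based scintillation counting. Screened in duplicate at 25 uM, then concentration series for actives; loss of signal versus DMSO baseline.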
structure (smiles),measurement,setting,value
CC(C)(C)C(O)C(Oc1ccc(Cl)cc1)n1cncn1 (stereo unspecified),outcome,[1],inactive
same,AC50,[2],25 µM (active)
Oc1ccc(Cl)cc1Cc1ccccc1,outcome,[1],inactive
same,outcome,[3],inactive
ClC1C(Cl)C(Cl)C(Cl)C(Cl)C1Cl (stereo unspecified),outcome,[2],inactive
CCCN(CCOc1c(Cl)cc(Cl)cc1Cl)C(=O)n1ccnc1,AC50,[4],8.36 µM (active)
CNC(=O)CSP(=S)(OC)OC,outcome,[5],inactive
same,AC50,[6],6.3 µM (active)
same,outcome,[7],inactive
O=S(=O)(O)C(F)(F)C(F)(F)C(F)(F)C(F)(F)C(F)(F)C(F)(F)C(F)(F)C(F)(F)F,AC50,[1],11.2 µM (active)
same,outcome,[1],inactive
same,AC50,[6],20.2 µM (active) [middle of 4 runs]
same,AC50,[7],12 µM (active)
same,AC50,[2],39.6 µM (active)
O=C(O)CCCOc1ccc(Cl)cc1Cl,outcome,[5],inactive
same,outcome,[6],inactive
same,outcome,[8],inactive
COP(=S)(OC)Oc1ccc(SC)c(C)c1,outcome,[5],inactive
same,outcome,[6],inactive
same,AC50,[4],11.2 µM (active)
CC[C@H](C)[C@H]1O[C@]2(C=C[C@@H]1C)C[C@@H]1C[C@@H](C/C=C(\C)[C@@H](O[C@H]3C[C@H](OC)[C@@H](O[C@H]4C[C@H](OC)[C@@H](O)[C@H](C)O4)[C@H](C)O3)[C@@H](C)/C=C/C=C3\CO[C@@H]4[C@H](O)C(C)=C[C@@H](C(=O)O1)[C@]34O)O2 (tested in a mixture with another compound),AC50,[9],12.2 µM (active)
same,outcome,[6],inactive
same,AC50,[7],12 µM (active)
same,AC50,[10],8.5 µM (active)
same,outcome,[4],inactive
CCC(C)(C)C(=O)OC1=C(c2ccc(Cl)cc2Cl)C(=O)OC12CCCCC2,outcome,[3],inactive
COP(=O)(OC)OC=C(Cl)Cl,outcome,[5],inactive
same,outcome,[6],inactive
same,outcome,[7],inactive
COP(=S)(OC)Oc1ccc([N+](=O)[O-])cc1,outcome,[5],inactive
same,AC50,[6],10.3 µM (active)
same,outcome,[7],inactive
same,AC50,[4],4.69 µM (active)
COC(=O)c1ccccc1S(=O)(=O)NC(=O)Nc1nc(C)nc(OC)n1,outcome,[9],inactive
COc1nn(CSP(=S)(OC)OC)c(=O)s1,outcome,[5],inactive
same,outcome,[6],inactive
same,outcome,[7],inactive
same,outcome,[10],inactive
same,AC50,[4],10.7 µM (active)
CCOc1nc(NC)nc(NC(=O)NS(=O)(=O)c2ccccc2C(=O)OC)n1,outcome,[6],inactive
same,outcome,[7],inactive
same,outcome,[10],inactive
same,outcome,[8],inactive
N#Cc1c(Cl)c(Cl)c(Cl)c(C#N)c1Cl,outcome,[5],inactive
same,outcome,[6],inactive
same,AC50,[3],36.9 µM (active)
same,AC50,[7],40.5 µM (active)
same,AC50,[10],0.177 µM (active)
O=S1OCC2C(CO1)C1(Cl)C(Cl)=C(Cl)C2(Cl)C1(Cl)Cl (stereo unspecified),outcome,[9],inactive
same,outcome,[6],inactive
same,AC50,[10],2.29 µM (active)
same,outcome,[8],inactive
O=C(O)C(F)(F)C(F)(F)C(F)(F)C(F)(F)C(F)(F)C(F)(F)C(F)(F)F,outcome,[5],inactive
same,outcome,[1],inactive
same,outcome,[6],inactive
C[C@H]1[C@H](c2ccc(Cl)cc2)SC(=O)N1C(=O)NC1CCCCC1,outcome,[5],inactive
same,outcome,[6],inactive
COc1cc(OC)nc(NC(=O)NS(=O)(=O)c2cc(NC=O)ccc2C(=O)N(C)C)n1,outcome,[7],inactive
Oc1cc(Cl)ccc1Oc1ccc(Cl)cc1Cl,outcome,[5],inactive
same,outcome,[10],inactive
COC(=O)c1ccccc1S(=O)(=O)NC(=O)N(C)c1nc(C)nc(OC)n1,outcome,[9],inactive
CC1(C)C(C=C(Cl)Cl)C1C(=O)OC(C#N)c1ccc(F)c(Oc2ccccc2)c1 (stereo unspecified),outcome,[9],inactive
same,outcome,[7],inactive
same,AC50,[10],7.25 µM (active)
CCCN(CCC)c1c([N+](=O)[O-])cc(C(F)(F)F)cc1[N+](=O)[O-],outcome,[8],inactive
O=C(O)COc1ccc(Cl)cc1Cl,outcome,[10],inactive
same,outcome,[4],inactive
CC(C)(C)C(O)/C(=C\c1ccc(Cl)cc1Cl)n1cncn1 (stereo unspecified),outcome,[5],inactive
same,AC50,[6],0.667 µM (active)
same,AC50,[2],0.281 µM (active)
same,AC50,[4],1.25 µM (active)
